# Source: the supplement of paper PMC9177965
# Where “and” joins values, the source holds several entries; their conditions need not be identical. Equal entries are not always repeated.
# What was measured:
# [1] = system: HT29 RNF43 G659fs (RNF43 659mut, CRISPR-edited); test: cell viability activity relative to DMSO (negative = inhibition); higher = more viable cells (less growth inhibition); details: 5 µM; 96 h
# Description: (§1)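 Broad Repurposing Library primary screen at a single dose of 5 uM. HT29 sg-Ctrl and HT29 RNF43 G659fs CRISPR-edited isogenic cells were seeded at 2500 cells/well in 384-well plates in duplicate and treated for 96 h. Viability was read by CellTiter-Glo and reported as % activity relative to DMSO, with MG132 as the positive control (negative = growth inhibition).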
# [2] = system: HT29 sg-Ctrl (RNF43 wildtype); test: as above; details: 5 µM; 96 h
# Description: as §1
smiles,measurement,setting,value
FC(F)c1nc2ccccc2n1-c1nc(N2CCOCC2)nc(N2CCOCC2)n1,cell viability activity,[1],-33%
same,cell viability activity,[2],-29.7%
NCCCCNCCCN,cell viability activity,[1],-26.8%
same,cell viability activity,[2],-2.46%
CC1(C)CC(=O)c2c(C(F)(F)F)nn(-c3ccc(C(N)=O)c(N[C@H]4CC[C@H](O)CC4)c3)c2C1,cell viability activity,[1],-86.4%
same,cell viability activity,[2],-78.4%
COCCOc1ccc2c(c1)ncn2-c1ccc2cccc(N3CCC(N)CC3)c2n1,cell viability activity,[1],-93.4%
same,cell viability activity,[2],-94.6%
CCN1CCC[C@H]1CNC(=O)c1c(OC)ccc(Br)c1OC,cell viability activity,[1],-49.5%
same,cell viability activity,[2],-38.6%
COC(=O)N[C@@H](C)CNc1nccc(-c2cn(C(C)C)nc2-c2cc(Cl)cc(NS(C)(=O)=O)c2F)n1,cell viability activity,[1],-69.5%
same,cell viability activity,[2],-72.4%
Cn1cnc2c(F)c(Nc3ccc(Br)cc3Cl)c(C(=O)NOCCO)cc21,cell viability activity,[1],-71.6%
same,cell viability activity,[2],-70.6%
CS(=O)(=O)N1CCN(Cc2cc3nc(-c4cccc5[nH]ncc45)nc(N4CCOCC4)c3s2)CC1,cell viability activity,[1],-62.8%
same,cell viability activity,[2],-51.8%
CNCCCOc1cc(F)c(-c2c(Cl)nc3ncnn3c2N[C@@H](C)C(F)(F)F)c(F)c1,cell viability activity,[1],-72.6%
same,cell viability activity,[2],-62.1%
O=C(NC[C@H](O)CO)c1ccncc1Nc1ccc(I)cc1F,cell viability activity,[1],-83.4%
same,cell viability activity,[2],-91.2%
CN(C)CCCCC(=O)Nc1ccc(NC(=S)NC(=O)c2ccc(C(C)(C)C)cc2)cc1,cell viability activity,[1],-85.9%
same,cell viability activity,[2],-91.9%
C[C@@H](Oc1ccc2[nH]nc(/C=C/c3cnn(CCO)c3)c2c1)c1c(Cl)cncc1Cl,cell viability activity,[1],-87.9%
same,cell viability activity,[2],-88.8%
COc1ccc2c(O[C@@H]3C[C@H]4C(=O)N[C@]5(C(=O)NS(=O)(=O)C6CC6)C[C@H]5/C=C\CCCCN(C)C(=O)[C@@H]4C3)cc(-c3nc(C(C)C)cs3)nc2c1C,cell viability activity,[1],-30%
same,cell viability activity,[2],-23.2%
CCCCC(=O)O[C@H]1CC[C@H]2[C@@H]3CCc4cc(O)ccc4[C@H]3CC[C@]12C,cell viability activity,[1],-22.9%
same,cell viability activity,[2],-32.5%
O=C(Nc1ccncc1)Nc1ccc(-c2nc(N3CCOCC3)nc(N3C4CCC3COC4)n2)cc1,cell viability activity,[1],-64.5%
same,cell viability activity,[2],-36.2%
N#Cc1cc2c(OCC(O)CN3CCN(C(c4ccccc4)c4ccccc4)CC3)cccc2[nH]1 (stereo unspecified),cell viability activity,[1],-23.9%
same,cell viability activity,[2],-20.5%
Cc1ccc(C(=O)N(CCCN)[C@@H](c2oc3cc(Cl)ccc3c(=O)c2Cc2ccccc2)C(C)C)cc1,cell viability activity,[1],-63.6%
same,cell viability activity,[2],-78.3%
COC(=O)Nc1nc2cc(C(=O)c3ccc(F)cc3)ccc2[nH]1,cell viability activity,[1],-46.6%
same,cell viability activity,[2],-51.2%
O=C(CCCCCCC(=O)Nc1ccccc1)NO,cell viability activity,[1],-85.7%
same,cell viability activity,[2],-84.4%
Clc1ccc(Cn2c(CN3CCCC3)nc3ccccc32)cc1,cell viability activity,[1],-32.7%
same,cell viability activity,[2],11.6%
C/C=C1\NC(=O)[C@H]2CSSCC/C=C/[C@H](CC(=O)N[C@H](C(C)C)C(=O)N2)OC(=O)[C@H](C(C)C)NC1=O,cell viability activity,[1],-94.9%
same,cell viability activity,[2],-77.3%
CN1CC[C@H](c2c(O)cc(O)c3c(=O)cc(-c4ccccc4Cl)oc23)[C@H](O)C1,cell viability activity,[1],-83.4%
same,cell viability activity,[2],-87.7%
CCCCCCCCCCCCCCCC[N+](C)(C)CCN(Cc1ccc(OC)cc1)c1ncccn1,cell viability activity,[1],-95.1%
same,cell viability activity,[2],-94.5%
CN1CCN(CCCN2c3ccccc3Sc3ccc(C(F)(F)F)cc32)CC1,cell viability activity,[1],-34.4%
same,cell viability activity,[2],-18.8%
Nc1cc(C(F)(F)F)c(-c2cc(N3CCOCC3)nc(N3CCOCC3)n2)cn1,cell viability activity,[1],-75.9%
same,cell viability activity,[2],-60.1%
CCC1=C[C@@H]2CN(C1)Cc1c([nH]c3ccccc13)[C@@](C(=O)OC)(c1cc3c(cc1OC)N(C)[C@H]1[C@@](O)(C(=O)OC)[C@H](OC(C)=O)[C@]4(CC)C=CCN5CC[C@]31[C@@H]54)C2,cell viability activity,[1],-62.4%
same,cell viability activity,[2],-40%
CCN(CC)Cc1ccc2cc(COC(=O)Nc3ccc(C(=O)NO)cc3)ccc2c1,cell viability activity,[1],-91.4%
same,cell viability activity,[2],-84.2%
CCc1c(O)cc(O)c(C(=O)c2ccc(OCCN3CCOCC3)c(OC)c2)c1CC(=O)N(CCOC)CCOC,cell viability activity,[1],-93%
same,cell viability activity,[2],-90%
CCN(CC)CCCCNc1ncc2cc(-c3c(Cl)cccc3Cl)c(NC(=O)NC(C)(C)C)nc2n1,cell viability activity,[1],-49.6%
same,cell viability activity,[2],-33%
CC(C)c1cc(C(C)C)c(-c2csc(N(CCN(C)C)Cc3cccnc3)n2)c(C(C)C)c1,cell viability activity,[1],-24%
same,cell viability activity,[2],-63.4%
Cn1ncc(Cl)c1-c1cc(C(=O)N[C@H](CN)Cc2ccc(F)c(F)c2)oc1Cl,cell viability activity,[1],-70.4%
same,cell viability activity,[2],-61.1%
CN1CCC[C@@H]1Cc1c[nH]c2ccc(CCS(=O)(=O)c3ccccc3)cc12,cell viability activity,[1],-25.1%
same,cell viability activity,[2],-27.2%
Cn1c(=O)n(-c2ccc(C(C)(C)C#N)cc2)c2c3cc(-c4cnc5ccccc5c4)ccc3ncc21,cell viability activity,[1],-56.8%
same,cell viability activity,[2],-44.1%
CN(C)C(=O)[C@H](O)[C@H](Cc1ccccc1)NC(=O)c1cc2cc(Cl)ccc2[nH]1,cell viability activity,[1],-26.8%
same,cell viability activity,[2],7.41%
C=CCn1c(=O)c2cnc(Nc3ccc(N4CCN(C)CC4)cc3)nc2n1-c1cccc(C(C)(C)O)n1,cell viability activity,[1],-74.4%
same,cell viability activity,[2],-81%
COc1cccc2c1C(=O)c1c(O)c3c(c(O)c1C2=O)C[C@@](O)(C(C)=O)C[C@@H]3O[C@H]1C[C@H](N)[C@H](O)[C@H](C)O1,cell viability activity,[1],-97.7% and -94% and -93.6%
same,cell viability activity,[2],-96.9% and -95.8% and -96%
CCOc1cc(C(=O)N2CCC(N3CCN(C)CC3)CC2)ccc1Nc1ncc2c(n1)N(C1CCCC1)c1ccccc1C(=O)N2C,cell viability activity,[1],-64.4%
same,cell viability activity,[2],-65.5%
COc1ccc(-c2nc(N3CCOCC3)c3sc(CN(C)c4ncc(C(=O)NO)cn4)cc3n2)cn1,cell viability activity,[1],-94.5%
same,cell viability activity,[2],-93.5%
